Reference: PubChem BioAssay AID453 (PCMD, 2006)
In all, about 63,000 compounds went through this assay and about 75 (0.1%) were called active. No stated cut-off is given here; in the data, active means inhibition above about 21%; inactive means the rest. The full list was thinned out, with actives kept by preference.

target: Cathepsin B (Homo sapiens) (UniProt P07858); assay: blockers of cathepsin B proteolysis – biochemical, fluorogenic substrate, primary screen (AID 453); settings: purified cathepsin B, fluorescence, active compounds read high,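 tested at 10 µM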;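 further: 0% = enzyme with no compound and 100% = no enzyme blank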

SMILES	inhibition
CC1CSc2nnc(CCc3ccccc3)n21 (stereo unspecified)	-1.7% (inactive)
CC(NC(=O)CN1CCN(Cc2ccc(Cl)cc2)C1=O)c1ccc2c(c1)OCCO2 (stereo unspecified)	0.3% (inactive)
O=C(c1cccc(C(=O)N2CCc3ccccc32)n1)N1CCc2ccccc21	3.59% (inactive)
Cc1ccc(-n2c(N)c(C(=O)N3CCOCC3)sc2=S)c(C)c1	-2.06% (inactive)
C=C(C)CSc1nc(N)c2c3c(sc2n1)CCC3	-1.31% (inactive)
CCOc1ccc(/C(O)=C2/C(=O)C(=O)N(Cc3cccnc3)C2c2ccc(N(C)C)cc2)c(C)c1 (stereo unspecified)	1.4% (inactive)
CCCCCC(=O)Nc1ccc2oc(-c3ccncc3)nc2c1	-2.27% (inactive)
COc1ccc(C)c(Cn2c(-c3nonc3N)nc3ccccc32)c1	45.2% (active)
Cc1ccc(NC(=O)NCC(c2cccnc2)N2CCOCC2)cc1 (stereo unspecified)	-2.73% (inactive)
COc1ccccc1NC(=O)CSc1nnc(Cc2cccn2C)n1-c1ccc(F)cc1	2.97% (inactive)
CCOc1ccccc1C1NC(=O)NC(C)=C1C(=O)OCc1ccco1 (stereo unspecified)	2.19% (inactive)
O=C(OCC(O)C(O)COC(=O)c1ccccc1)c1ccccc1 (stereo unspecified)	0.46% (inactive)
O=C(CN1CCN(c2ncc(C(F)(F)F)cc2Cl)CC1)Nc1ccc2c(c1)OCO2	10.7% (inactive)
O=CN1CCN(C2CC(=O)N(c3ccc4c(c3)OCO4)C2=O)CC1 (stereo unspecified)	-5.45% (inactive)
COc1ccc(CCNC(=O)CSc2nnc(-c3cccc(F)c3)o2)cc1OC	1.18% (inactive)
CC(C)c1nc(-c2ccccn2)no1	-4.78% (inactive)
O=C(NCc1ccccn1)c1cnc2sccn2c1=O	-2.74% (inactive)
C=CCOc1nc2c(c(=O)n(C)c(=O)n2C)n1Cc1ccc(Cl)cc1Cl	0.74% (inactive)
CCOC(=O)c1c(NC(=O)CSc2nnc(Cc3csc(N)n3)n2C)sc(C)c1C	1.53% (inactive)
Cc1ccccc1CSc1nnc(Cn2c(=O)sc3ccccc32)n1C	1.64% (inactive)
CC(Sc1nncs1)C(=O)NCc1ccc2c(c1)OCO2 (stereo unspecified)	-5.21% (inactive)
CC(C)OC(=O)C(C#N)c1nc2ccccc2nc1N1CCN(Cc2ccc3c(c2)OCO3)CC1 (stereo unspecified)	0.39% (inactive)
CCOc1ccc2[nH]c(=O)c(CN(CCCO)C(C)=O)cc2c1	2.29% (inactive)
COc1ccc(CCN2C(=O)c3[nH]nc(-c4ccccc4O)c3C2c2ccc(C)cc2)cc1OC (stereo unspecified)	-1.75% (inactive)

SMILES	inhibition
O=C1N=C(N2CCOCC2)CS1	3.2% (inactive)
COc1cc(C2C(C(=O)c3ccc(C)o3)=C(O)C(=O)N2CCc2ccccc2)ccc1O (stereo unspecified)	4.77% (inactive)
Cn1nnnc1SCC(=O)N1CCN(C(c2ccccc2)c2ccccc2)CC1	8.32% (inactive)
Cc1noc(/C=C/N(C)C)c1S(=O)(=O)N1CCCC(C(=O)NCc2ccco2)C1 (stereo unspecified)	4.93% (inactive)
COc1ccc(CCNC(=O)C2CCCN(Cc3nc(-c4cccc(Cl)c4)oc3C)C2)cc1OC (stereo unspecified)	3.18% (inactive)
Cc1ccc(-c2nn(-c3ccccc3)cc2CN(Cc2ccccc2)C(=O)CCC(=O)O)o1	-3.71% (inactive)
COc1ncnc2c1N=C1CC(C)(C)CC(N)=C1S2	-1.8% (inactive)
Cn1c(=O)oc2cc(S(=O)(=O)N3CCC(C(=O)Nc4ccc(OC(F)(F)F)cc4)CC3)ccc21	1.08% (inactive)
O=C(NCC(F)(F)F)Nc1nnc(C(F)(F)F)s1	2.4% (inactive)
O=C(CSc1nnnn1C1CCCC1)Nc1ccc2c(c1)OCCO2	-2.88% (inactive)
O=C(CN1CCOc2ccccc21)N1CCC(Cc2ccccc2)CC1	0.85% (inactive)
CCOC(=O)N1CCN(C(=O)C2CCCN(c3ncnc4c3sc3cccc(F)c34)C2)CC1 (stereo unspecified)	-3.56% (inactive)
COc1cccc(-c2nnc(NC(=O)c3ccc(S(=O)(=O)N(CC(C)C)CC(C)C)cc3)o2)c1	3.9% (inactive)
COCCn1c(-c2ccc(OC)c(OC)c2)nc2ccccc21	4.56% (inactive)
Cc1ccc(NC(=O)CSc2nnc(-c3cnccn3)n2Cc2ccco2)cc1C	3.51% (inactive)
Cc1ccsc1CNn1cnnc1SCc1ccccc1F	2.13% (inactive)
Cc1cccc(-c2noc(-c3ccc(F)cc3)n2)c1	3.17% (inactive)
C=CCNc1nc(C)nc(OC)n1	3.19% (inactive)
CC(C)c1nc(N2CCOCC2)c(C#N)c2c1COC(C)(C)C2	1.28% (inactive)
Nc1nonc1-c1nc2ccccc2n1CCC(=O)O	7.32% (inactive)
N#Cc1ccccc1-n1c(N)c(C(=O)N2CCCC2)sc1=S	4.81% (inactive)
C=CCn1c(COc2cccc3cccnc23)nnc1SCC(=O)OC	6.46% (inactive)
COCCCN1C(=O)C(=O)/C(=C(/O)c2ccc3c(c2)CC(C)O3)C1c1cccnc1 (stereo unspecified)	0.25% (inactive)
O=C1c2cccc3cccc(c23)N1CN1CCN(c2ccccn2)CC1	2.14% (inactive)

SMILES	inhibition
N#Cc1c(N)n(CCOC(=O)c2ccc(Cl)cc2)c2nc3ccccc3nc12	0.87% (inactive)
COCc1cc(C)nc(Nc2cc(C)ccc2C)c1C#N	4.86% (inactive)
CC(C)C(=O)N1CCN(c2nc(-c3ccccc3)c3c(c2C#N)CC(C)(C)OC3)CC1	1.01% (inactive)
CCOc1ccc(NC(=O)CCC(=O)n2nc(C)cc2C)cc1	8.67% (inactive)
O=C(O)CCC(=O)NCc1ccc2[nH]c3c(c2c1)CCCC3	3.83% (inactive)
CCCCN=C(N)/C(C(=O)OCC)=C(\O)c1ccc(OC)cc1	-2.85% (inactive)
CCCn1c(C(O)c2cc(OC)ccc2OC)nc2ccccc21 (stereo unspecified)	5.72% (inactive)
C/C(=C(\C#N)C(=O)NCCCN1CCOCC1)N(C)C	2.66% (inactive)
C=CCOc1ccc(/C=N/n2cncn2)cc1OC	1.3% (inactive)
CC(=O)N(CN1C(=O)C2CC=CCC2C1=O)c1cccc(Cl)c1 (stereo unspecified)	-3.62% (inactive)
Cn1c(CNc2nc(-c3ccccc3)cs2)nnc1SCC(=O)c1ccccc1	-1.17% (inactive)
Cc1nnc(SCC(=O)N(C(C)C)C(C)C)nc1C	3.33% (inactive)
Nc1scc(-c2ccncc2)c1Cl	3.27% (inactive)
CCOC(=O)N1CCN(S(=O)(=O)c2cc(Br)cc3c2N(C(=O)C2CC2)CC3)CC1	2.46% (inactive)
CN(C)/C=C1\C=C(c2ccccc2)OC1=O	6.09% (inactive)
CC1(C)CC(=O)C(C2=NC(C)(C)Cc3ccccc32)=C(O)C1	0.19% (inactive)
O=C(O)C1CCN(S(=O)(=O)N2CCOCC2)CC1	4.13% (inactive)
COc1ccc(-c2nnc(SCC(=O)c3ccco3)n2-c2ccccc2)cc1	0.87% (inactive)
C=C(Br)CN1CCN(CC(=C)Br)CC1	8.43% (inactive)
Cc1cc2cc(CN(Cc3cccs3)Cc3nnnn3CC3CCCO3)c(=O)[nH]c2cc1C (stereo unspecified)	4.13% (inactive)
O=C(CCSc1ccccc1)NCCSc1ccccn1	5.87% (inactive)
CC1COC2C(O1)N(S(C)(=O)=O)CCN2S(C)(=O)=O (stereo unspecified)	3.14% (inactive)
CC(C)OC(=O)c1cc(NC(=O)C2C3CCC(O3)C2C(=O)O)cc(C(=O)OC(C)C)c1 (stereo unspecified)	2.7% (inactive)
Cc1cc(N=CC2=C(O)CCCC2=O)no1	-1.03% (inactive)

SMILES	inhibition
CCCc1nc2c3cnn(-c4cccc(Cl)c4)c3ncn2n1	-2.64% (inactive)
CCn1c(CSc2nncn2-c2ccc(OC)cc2)nc2cc(S(=O)(=O)N(C)C)ccc21	5.16% (inactive)
Cn1c2c(c(=O)n(C)c1=O)CN(Cc1ccco1)CN2	2.04% (inactive)
COc1ccc(-c2cc(C(=O)NC(C(=O)O)C(C)C)c(C)o2)cc1OC (stereo unspecified)	5.71% (inactive)
O=C(CCCn1c(=O)oc2ccccc21)Nc1cccnc1	-0.71% (inactive)
CN(CCC#N)c1ncnc2scc(-c3ccccc3)c12	-3.88% (inactive)
CCOC(=O)CCc1c(C)c(C#N)c2[nH]c3ccccc3n2c1=O	2.21% (inactive)
O=C(C1=C(O)C(=O)N(Cc2ccccc2)C1c1cccnc1)c1ccco1 (stereo unspecified)	-2.37% (inactive)
Cc1ccc(NC(=O)CN(C)S(=O)(=O)c2cnc[nH]2)cc1C	3.83% (inactive)
O=C(Nc1nc2ccc(S(=O)(=O)N3CCCC3)cc2s1)C1CCCO1 (stereo unspecified)	-0.69% (inactive)
CCOC(=O)N1CCC(Nc2c(NCCCN3CCN(c4ccc(OC)cc4)CC3)c(=O)c2=O)CC1	4.27% (inactive)
COc1ccc(NC2CC(=O)N(C)C2=O)cc1 (stereo unspecified)	-3.47% (inactive)
CC(=O)Oc1cc2c(C(=O)NCCN3CCOCC3)c(C)oc2c2ccccc12	-1.15% (inactive)
CCCCC(=O)Nc1ccc(C(=O)NCCCn2ccnc2)cc1	-0.94% (inactive)
O=C1Nc2ccccc2C12Nc1ccccc1S2 (stereo unspecified)	-3.59% (inactive)
Cc1onc(-c2ccccc2)c1C(=O)N1CCOCC1	6.53% (inactive)
CCOc1cccc(-c2nn3c(-c4ccccn4)nnc3s2)c1	0.42% (inactive)
Cc1nonc1NC(=O)c1ccccc1Br	-1.31% (inactive)
CCOc1ccc2c(c1)cc(CN(C(=O)CC)C1CCCCC1)c1nnnn12	10.1% (inactive)
Cc1ccccc1C(=O)Nc1cccc(-c2nnc(SCC(=O)O)n2C)c1	0.46% (inactive)
CSc1ncccc1C(=O)OCC(=O)N1CCOCC1	4.46% (inactive)
CC(C)OC(=O)c1sc2nc3c(cc2c1N)C(=O)CCC3	1.67% (inactive)
COc1ccc(C(=O)Nc2ccc3c(c2)OCO3)cc1OC	1.65% (inactive)
NC(=O)CSc1c[nH]c2ccccc12	0.81% (inactive)
